# PubChem BioAssay (EPA / NIEHS)
# Values joined by “and” are separate entries in the source; they are usually repeats but may differ in a detail not shown here. Equal values may be shown once. Inconclusive results are not listed. Active and inactive are the calls of the source. How the source made its calls, unless noted: active means hit-call score of the fitted dose curve at least 0.9, where 1 is the maximum; inconclusive means response in the unintended direction; inactive means score below 0.9.
# What was measured:
# [1] = TOX21_PR_LUC_Followup_Agonist_viability: Viability Assessment in the Tox21 HEK293 Progesterone Receptor (PR) Agonism Luciferase Follow-Up Assay (AID 2283941);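 further: loss of signal means cytotoxicity so actives lower viability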
# Method in brief: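 HEK293-PR-A-luc cells, kept in 10% charcoal-stripped FBS medium, were treated with compounds for 16 h at 37C. Viability read as cellular ATP by luciferase-coupled luminescence; loss of signal indicates cytotoxicity.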
# THRA (gene 7067) = THRA (gene 7067) (UniProt P10827); experiment: TOX21_TRA_COA_Agonist_Followup_ratio: Tox21 Thyroid Hormone Receptor alpha Agonism through Coactivator Recruitment Follow-Up Assay, Ratio (AID 2283948; active means hit-call score of the fitted dose curve at least 0.9, where 1 is the maximum; inactive means score below 0.9)
# THRA (gene 7067), sequence (P10827 whole entry, looked up, the tested form may be a part): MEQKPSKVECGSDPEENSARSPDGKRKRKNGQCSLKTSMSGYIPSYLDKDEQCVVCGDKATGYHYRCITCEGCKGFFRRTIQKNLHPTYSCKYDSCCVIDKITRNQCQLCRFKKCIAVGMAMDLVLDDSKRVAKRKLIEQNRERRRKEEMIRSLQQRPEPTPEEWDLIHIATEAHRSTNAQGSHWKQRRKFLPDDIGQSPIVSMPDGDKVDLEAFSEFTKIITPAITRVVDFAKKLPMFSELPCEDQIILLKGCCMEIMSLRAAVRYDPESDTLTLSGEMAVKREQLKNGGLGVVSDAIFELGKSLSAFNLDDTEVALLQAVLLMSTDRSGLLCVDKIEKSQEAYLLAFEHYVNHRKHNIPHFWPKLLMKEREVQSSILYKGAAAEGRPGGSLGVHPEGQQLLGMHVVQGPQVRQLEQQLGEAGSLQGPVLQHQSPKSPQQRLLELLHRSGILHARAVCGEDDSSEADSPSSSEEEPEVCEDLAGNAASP
# Method in brief: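 Cell-free TR-FRET: GST-tagged TRα LBD (2.5 nM) with 0.10% BSA and compound, then fluorescein-SRC-2 peptide (200 nM) and Tb-anti-GST antibody (2 nM). Readout 520:495 nm ratio (ex 340 nm), normalized to DMSO (0%) and T3 (100%).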
# THRB (gene 7068) [2] = target: THRB (gene 7068) (UniProt P10828); experiment: TOX21_TRB_BLA_Agonist_Followup_ratio: Tox21 Thyroid Hormone Receptor beta Agonism Beta-lactamase (BLA) Follow-Up Assay, Ratio (AID 2283954)
# THRB (gene 7068), sequence (P10828 whole entry, looked up, the tested form may be a part): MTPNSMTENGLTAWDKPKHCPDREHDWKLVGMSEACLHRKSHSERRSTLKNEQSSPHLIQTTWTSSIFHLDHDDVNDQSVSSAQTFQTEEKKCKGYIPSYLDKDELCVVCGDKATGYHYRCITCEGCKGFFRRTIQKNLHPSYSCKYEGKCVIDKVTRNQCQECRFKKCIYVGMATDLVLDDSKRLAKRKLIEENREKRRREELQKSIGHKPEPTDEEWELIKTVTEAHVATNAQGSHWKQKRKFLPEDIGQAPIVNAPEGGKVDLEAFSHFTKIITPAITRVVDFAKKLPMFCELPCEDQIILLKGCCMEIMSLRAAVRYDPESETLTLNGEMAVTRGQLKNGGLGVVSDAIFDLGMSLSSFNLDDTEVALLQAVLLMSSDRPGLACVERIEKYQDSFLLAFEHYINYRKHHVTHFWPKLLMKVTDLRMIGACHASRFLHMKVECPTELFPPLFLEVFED
# Method in brief: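 Human TRβ LBD–GAL4 DBD fusion in GeneBLAzer UAS-bla HEK293T cells; 11 concentrations in triplicate, 18 h at 37°C/5% CO2, T3 as agonist control. CCF4-AM substrate 2 h at room temperature; 460:530 nm ratio fitted for gain of signal versus DMSO.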
# [3] = TOX21_TRB_BLA_Agonist_Followup_viability: Viability Assessment in the Tox21 Thyroid Hormone Receptor beta Agonism Beta-lactamase (BLA) Follow-Up Assay (AID 2283956)
# Method in brief: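 TRb-bla HEK293T cells (GAL4-DBD/human TRb LBD) in 2% charcoal-stripped FBS medium were exposed 18 h at 37C to 11 concentrations in triplicate. CellTiter-Glo ATP luminescence was read after 30 min at room temperature, with bidirectional fitting against DMSO.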
# THRB (gene 7068) [4] = target: THRB (gene 7068) (UniProt P10828); experiment: TOX21_TRB_COA_Agonist_Followup_ratio: Tox21 Thyroid Hormone Receptor beta Agonism through Coactivator Recruitment Follow-Up Assay, Ratio (AID 2283963; active means hit-call score of the fitted dose curve at least 0.9, where 1 is the maximum; inactive means score below 0.9)
# Method in brief: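 Signal is the 520/495 nm emission ratio (excitation 340 nm), scaled between DMSO-only wells as 0% and T3 wells as 100%. It reflects fluorescein-labeled SRC-2 peptide recruitment to GST-TRβ ligand-binding domain detected via terbium anti-GST antibody.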
# [5] = target: Retinoic acid receptor RXR-alpha (Homo sapiens) (UniProt P19793); experiment: TOX21_TR_RXR_BLA_Agonist_Followup_ratio: Tox21 Thyroid Hormone Receptor beta Retinoid X Receptor alpha (RXRa) Agonism Beta-lactamase (BLA) Follow-Up Assay, Ratio (AID 2283968)
# Retinoic acid receptor RXR-alpha (Homo sapiens), sequence (P19793 whole entry, looked up): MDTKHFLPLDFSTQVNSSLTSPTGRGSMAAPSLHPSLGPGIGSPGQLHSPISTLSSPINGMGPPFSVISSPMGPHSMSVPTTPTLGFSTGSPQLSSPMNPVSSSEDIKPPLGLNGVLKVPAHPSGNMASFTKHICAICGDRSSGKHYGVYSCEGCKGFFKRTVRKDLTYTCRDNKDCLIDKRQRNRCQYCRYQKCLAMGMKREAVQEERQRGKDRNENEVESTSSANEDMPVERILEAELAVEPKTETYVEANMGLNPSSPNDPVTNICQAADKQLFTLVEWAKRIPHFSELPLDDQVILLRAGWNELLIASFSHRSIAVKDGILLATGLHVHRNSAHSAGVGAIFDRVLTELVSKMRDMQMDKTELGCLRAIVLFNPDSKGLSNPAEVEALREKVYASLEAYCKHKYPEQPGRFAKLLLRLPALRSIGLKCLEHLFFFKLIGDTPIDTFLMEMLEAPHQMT
# Method in brief: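 RXRa-UAS-bla HEK293T cells, 5 h attachment at 37C/5% CO2, then 11 concentrations in triplicate for 16 h; 9-cis retinoic acid positive control. FRET-B/GCCF4-AM substrate 2 h at room temperature; 460:530 nm ratio, fitted for gain versus DMSO.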
# [6] = TOX21_TR_RXR_BLA_Agonist_Followup_viability: Viability Assessment in the Tox21 Thyroid Hormone Receptor beta Retinoid X Receptor alpha (RXRa) Agonism Beta-lactamase (BLA) Follow-Up Assay (AID 2283970)
# Method in brief: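 RXRa-UAS-bla HEK293T cells, 2,500/well in phenol red-free DMEM with 2% charcoal-stripped FBS, dosed for 16 h at 37C. Viability measured by CellTiter-Glo ATP luminescence; fitted bidirectionally against DMSO baseline, loss of signal indicating cytotoxicity.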
# [7] = target: Nucleoli Translocation, AR (gene 367) (UniProt P10275); experiment: UPITT_HCI_U2OS_AR_TIF2_Nucleoli_Antagonist: University of Pittsburgh U2OS Androgen Receptor-Transcriptional Intermediary Factor 2 (AR-TIF2) Antagonism High Content Imaging Assay for Nucleoli Translocation (AID 2283997)
# Nucleoli Translocation, AR (gene 367), sequence (P10275 whole entry, looked up): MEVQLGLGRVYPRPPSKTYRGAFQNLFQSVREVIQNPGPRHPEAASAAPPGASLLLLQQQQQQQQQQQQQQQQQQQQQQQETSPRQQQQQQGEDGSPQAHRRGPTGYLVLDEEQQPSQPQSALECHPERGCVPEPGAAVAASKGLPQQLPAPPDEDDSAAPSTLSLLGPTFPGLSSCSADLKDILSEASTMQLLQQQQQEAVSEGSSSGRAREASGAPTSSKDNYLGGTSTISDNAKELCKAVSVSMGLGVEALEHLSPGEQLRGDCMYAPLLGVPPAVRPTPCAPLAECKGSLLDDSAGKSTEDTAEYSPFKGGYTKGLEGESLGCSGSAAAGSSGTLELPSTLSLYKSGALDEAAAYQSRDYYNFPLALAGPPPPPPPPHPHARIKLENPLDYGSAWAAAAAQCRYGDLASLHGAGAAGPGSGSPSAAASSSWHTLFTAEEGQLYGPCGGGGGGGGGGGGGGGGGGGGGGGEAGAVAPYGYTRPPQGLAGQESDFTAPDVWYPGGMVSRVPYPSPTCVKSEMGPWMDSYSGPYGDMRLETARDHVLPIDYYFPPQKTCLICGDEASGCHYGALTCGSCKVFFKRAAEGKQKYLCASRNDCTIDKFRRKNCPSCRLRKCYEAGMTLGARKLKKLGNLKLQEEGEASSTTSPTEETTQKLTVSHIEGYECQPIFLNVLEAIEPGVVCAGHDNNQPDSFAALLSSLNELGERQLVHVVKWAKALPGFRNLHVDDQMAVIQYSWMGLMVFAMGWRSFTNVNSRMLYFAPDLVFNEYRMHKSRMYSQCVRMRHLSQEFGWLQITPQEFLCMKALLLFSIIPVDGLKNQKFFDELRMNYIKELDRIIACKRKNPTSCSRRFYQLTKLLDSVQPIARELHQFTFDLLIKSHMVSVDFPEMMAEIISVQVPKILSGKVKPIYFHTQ
# Method in brief: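 U2OS cells co-expressing red-fluorescent-tagged human AR and green-fluorescent-tagged TIF2, imaged by high-content microscopy for nucleolar red fluorescence. Antagonist mode against DHT; primary screen at 20 uM final (0.2% DMSO).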
# [8] = target: Nucleoli Translocation, AR (gene 367) (UniProt P10275); experiment: UPITT_HCI_U2OS_AR_TIF2_Nucleoli_Agonist: University of Pittsburgh U2OS Androgen Receptor-Transcriptional Intermediary Factor 2 (AR-TIF2) Agonism High Content Imaging Assay for Nucleoli Translocation (AID 2283998)
# Method in brief: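 U2OS cells expressing RFP-tagged human AR and GFP-tagged TIF2; red fluorescence in nucleoli quantified by high-content imaging. Primary screen at 20 uM final (0.2% DMSO); concentration-response 0.195–50 uM (0.5% DMSO), fitted upward versus DMSO.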
# [9] = target: Ratio of Nucleoli Translocation and Cytoplasm, AR (gene 367) (UniProt P10275); experiment: UPITT_HCI_U2OS_AR_TIF2_Nucleoli_Cytoplasm_Ratio_Antagonist: University of Pittsburgh U2OS Androgen Receptor-Transcriptional Intermediary Factor 2 (AR-TIF2) Antagonism High Content Imaging Assay for Ratio of Nucleoli Translocation and Cytoplasm (AID 2283999);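 further: antagonists lower the DHT-driven ratio of nucleolar to cytoplasmic red signal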
# Ratio of Nucleoli Translocation and Cytoplasm, AR (gene 367), sequence (P10275 whole entry, looked up): as above
# Method in brief: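 U2OS cells co-expressing RFP-tagged human AR and GFP-tagged TIF2, antagonist mode with DHT as baseline. Nucleolar-to-cytoplasmic red fluorescence ratio imaged by high-content microscopy; final compound 20 uM (0.2% DMSO) primary, 0.195–50 uM (0.5% DMSO) concentration-response.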
# [10] = target: Ratio of Nucleoli Translocation and Cytoplasm, AR (gene 367) (UniProt P10275); experiment: UPITT_HCI_U2OS_AR_TIF2_Nucleoli_Cytoplasm_Ratio_Agonist: University of Pittsburgh U2OS Androgen Receptor-Transcriptional Intermediary Factor 2 (AR-TIF2) Agonism High Content Imaging Assay for Ratio of Nucleoli Translocation and Cytoplasm (AID 2284000);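 further: hits raise the red nucleolar to cytoplasm ratio above vehicle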
# Method in brief: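 U2OS cells expressing RFP-tagged human AR and GFP-tagged TIF2; high-content imaging ratio of nucleolar to cytoplasmic red fluorescence, fitted as gain of signal vs DMSO. Single point at 20 uM final (0.2% DMSO); concentration-response 0.195-50 uM final (0.5% DMSO).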
# DIO1 (gene 1733) = experiment: CCTE_GLTED_hDIO1: CCTE's human Deiodinase 1 (DIO1) Inhibition Assay, Great Lakes Toxicology and Ecology Division (GLTED) Lab (AID 2283987);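 further: isolated human DIO1 enzyme in a cell-free setup rather than cells; enzyme activity read as free iodide liberated from substrate via Sandell-Kolthoff colorimetry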
# Method in brief: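 Cell-free human DIO1 enzyme incubated 3 h with test chemical; iodide freed from substrate then measured by Sandell-Kolthoff absorbance. Run in triplicate; loss of signal relative to DMSO taken as inhibition.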
# [11] = CCTE_Harrill_HTTr_Viability_MCF7: CCTE's 6-hour Cell Viability Assessment for the High-Throughput Transcriptomics (HTTr) Platform, in MCF-7 cells cultured in DMEM + 10% fetal bovine serum, Harrill Lab (AID 2284010; active means hit-call score of the fitted dose curve at least 0.9, where 1 is the maximum; inactive means score below 0.9)
# Method in brief: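 MCF-7 cells in DMEM + 10% FBS, 384-well, exposed 6 h to an eight-point dilution series. Membrane integrity scored by high-content imaging of propidium iodide exclusion; bidirectional fit versus DMSO.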
# [12] = CCTE_Harrill_HTTr_Apoptosis_MCF7: CCTE's 6-hour Apoptosis Assessment for the High-Throughput Transcriptomics (HTTr) Platform, in MCF-7 cells cultured in DMEM + 10% fetal bovine serum, Harrill Lab (AID 2284011; active means hit-call score of the fitted dose curve at least 0.9, where 1 is the maximum; inactive means score below 0.9)
# Method in brief: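 MCF-7 cells in DMEM + 10% FBS exposed 6 h to chemicals over an eight-point dilution series. Caspase-3/7 activation imaged by high-content CellEvent Green staining; fitted bidirectionally versus DMSO.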
# [13] = CCTE_Shafer_MEA_acute_spike_number: CCTE's Neural Acute Assay for Total Number of Spikes, Shafer Lab (AID 2284008; active means hit-call score of the fitted dose curve at least 0.9, where 1 is the maximum; inactive means score below 0.9;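 on AC50: curve fitted for decrease in spike count so AC50 reflects inhibitors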)
# Method in brief: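 Rat primary cortical neurons on 48-well MEA plates, DIV 13 or 15, at 37 C. 40 min baseline then 40 min with compound (0.03-40 uM); spikes detected at 8x rms noise, expressed as percent change from baseline.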
# [14] = CCTE_Shafer_MEA_acute_firing_rate_mean: CCTE's Neural Acute Assay for Mean Firing Rate, Shafer Lab (AID 2284009; active means hit-call score of the fitted dose curve at least 0.9, where 1 is the maximum; inactive means score below 0.9;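 further: analyzed for loss of signal so actives lower firing rate relative to DMSO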)
# Method in brief: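 Rat primary cortical neurons on 48-well MEA plates, dosed at 0.03-40 uM on DIV 13 or 15; 40 min spontaneous activity recorded at 37 C before and after compound. Spike rate per electrode averaged per well, expressed as percent change from baseline.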
# [15] = CCTE_Simmons_MITO_basal_resp_rate: CCTE's HepG2 Seahorse XF Respirometric Screening Assay at Basal Respiratory State, Simmons Lab (AID 2284001; active means hit-call score of the fitted dose curve at least 0.9, where 1 is the maximum; inactive means score below 0.9); settings: actives raise or lower the signal
# Method in brief: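 HepG2 oxygen consumption on Seahorse XF96 after compound injection, 7 concentrations 125 nM–100 uM final, reads every 6 min over 72 min. Triplicate biological replicates; bidirectional fit vs DMSO; fenpyroximate and 2,4-dinitrophenol controls.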
# [16] = CCTE_Simmons_MITO_max_resp_rate: CCTE's HepG2 Seahorse XF Respirometric Screening Assay at Maximal Respiratory State [uncoupled], Simmons Lab (AID 2284002; active means hit-call score of the fitted dose curve at least 0.9, where 1 is the maximum; inactive means score below 0.9); settings: actives raise or lower the signal
# Method in brief: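 HepG2 oxygen consumption measured on Seahorse XF after FCCP uncoupling, following test compound injection; 7 concentrations from 125 nM to 100 uM final. Readings every 6 min over 72 min, three biological replicates; bidirectional fit versus DMSO.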
# [17] = CCTE_Simmons_MITO_inhib_resp_rate: CCTE's HepG2 Seahorse XF Respirometric Screening Assay at Inhibited Respiratory State [full ETC block], Simmons Lab (AID 2284006; active means hit-call score of the fitted dose curve at least 0.9, where 1 is the maximum; inactive means score below 0.9); settings: actives raise or lower the signal
# Method in brief: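 HepG2 oxygen consumption was measured by Seahorse XF after compound, FCCP, then rotenone/antimycin A injections. Seven concentrations from 125 nM to 100 uM (final) were tested, with 6-min kinetic reads over 72 minutes. Inhibited-state OCR was fitted bidirectionally against DMSO.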
# [18] = CCTE_Simmons_MITO_viability: CellTiter-Glo Viability Assessment for CCTE's HepG2 Seahorse XF Respirometric Screening Assay [post-hoc], Simmons Lab (AID 2284007)
# Method in brief: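 HepG2 cells exposed 90 min to 7 concentrations from 125 nM to 100 uM final, then ATP measured by luciferase luminescence. Three biological replicates per concentration; DMSO vehicle; dichlone control at 10 nM–100 uM.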
compound,measurement,setting,value
Nc1ccc(-c2ccccc2)cc1,outcome,[1],inactive
CCC[CH2][Sn]([CH2]CCC)([CH2]CCC)[CH2]CCC,outcome,THRA (gene 7067),inactive
same,outcome,THRB (gene 7068) [2],inactive
same,outcome,[3],inactive
same,outcome,THRB (gene 7068) [4],inactive
same,AC50,[5],5.08 µM (active)
same,outcome,[6],inactive
CC(=Cc1ccccc1)[N+](=O)[O-],AC50,[7],0.585 µM (active)
same,outcome,[8],inactive
same,AC50,[9],0.845 µM (active)
same,outcome,[10],inactive
O=[N+]([O-])c1ccc(Nc2ccccc2)cc1,outcome,[1],inactive
CC(C)N(C(=O)CCl)c1ccccc1,AC50,DIO1 (gene 1733),43.5 µM (active)
same,AC50,[7],16 µM (active)
same,outcome,[8],inactive
same,AC50,[9],11.4 µM (active)
same,outcome,[10],inactive
same,outcome,[11],inactive
same,outcome,[12],inactive
CC(C)CC(C)(c1ccc(O)cc1)c1ccc(O)cc1,outcome,[1],inactive
O=S1(=O)OC(c2cc(Br)c(O)c(Br)c2)(c2cc(Br)c(O)c(Br)c2)c2ccccc21,AC50,DIO1 (gene 1733),58.8 µM (active)
same,outcome,[7],inactive
same,outcome,[9],inactive
same,outcome,[11],inactive
same,outcome,[12],inactive
CCOP(=S)(OCC)Oc1ccc(Cl)cc1Cl,outcome,[1],inactive
same,outcome,[11],inactive
same,outcome,[12],inactive
Cc1ccccc1OP(=O)(Oc1ccccc1C)Oc1ccccc1C,outcome,[1],inactive
same,AC50,[13],25.4 µM (active)
same,outcome,[14],inactive
CCCCCCCCCCCCc1cccc(S(=O)(=O)O)c1,AC50,DIO1 (gene 1733),129 µM (active)
same,outcome,[13],inactive
same,outcome,[14],inactive
same,outcome,[11],inactive
same,outcome,[12],inactive
O=[N+]([O-])c1ccc(Cl)c([N+](=O)[O-])c1,AC50,DIO1 (gene 1733),92.7 µM (active)
same,AC50,[7],1.9 µM (active)
same,AC50,[8],3.34 µM (active)
same,AC50,[9],2.39 µM (active)
same,AC50,[10],13.1 µM (active)
same,AC50,[11],67.7 µM (active) and 56.9 µM (active)
same,outcome,[12],inactive
O=C(O)C1(c2ccc3c(c2)OC[C@H](Cc2ccc(-c4ccccc4)cc2)[C@H]3O)CCCC1,AC50,[15],5.21 µM (active)
same,AC50,[16],8.48 µM (active)
same,outcome,[17],inactive
same,outcome,[18],inactive
same,outcome,[11],inactive
same,outcome,[12],inactive
O=C(NC(=O)c1c(F)cccc1F)Nc1cc(Cl)c(OC(F)(F)C(F)C(F)(F)F)cc1Cl (configuration not stated),outcome,[7],inactive
same,outcome,[8],inactive
same,outcome,[9],inactive
same,outcome,[10],inactive
O=C(N[C@H]1CN2CCC1CC2)c1ccc2c(c1)OCCO2,outcome,[7],inactive
same,outcome,[8],inactive
same,outcome,[10],inactive
same,outcome,[11],inactive
same,outcome,[12],inactive
CC(C)(C1CCC(O)CC1)C1CCC(O)CC1 (configuration not stated),outcome,[1],inactive
N#CCC#N,outcome,[7],inactive
same,outcome,[9],inactive
same,outcome,[11],inactive
same,outcome,[12],inactive
CN(C)c1ccc(N=O)cc1,outcome,THRA (gene 7067),inactive
same,outcome,[3],inactive
same,outcome,THRB (gene 7068) [4],inactive
same,AC50,[6],49.6 µM (active)
c1csc(-c2ccc(-c3cccs3)s2)c1,outcome,THRA (gene 7067),inactive
same,outcome,THRB (gene 7068) [2],inactive
same,outcome,[3],inactive
same,outcome,THRB (gene 7068) [4],inactive
same,outcome,[6],inactive
